The record followed here is PubChem BioAssay AID651658 (Broad Institute, 2012).

Several values for one entry are separate records, joined by “and”; a condition that tells them apart may be missing. Equal entries are not always repeated. Among all 340,000 compounds or so, about 5,100 (1.5%) were called active.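 The calls were made as follows: active = mean Tm shift, scaled 0 neutral to 100 positive control, at about 1.3% or above, every replicate too (limit read from the data); inconclusive = no clear call, values can overlap the other calls; inactive = the rest.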 For the sample, actives were picked, then their nearest neighbours and some compounds at random.

Fibroblast growth factor 22 (Homo sapiens), sequence (Q9HCT0 whole entry, looked up): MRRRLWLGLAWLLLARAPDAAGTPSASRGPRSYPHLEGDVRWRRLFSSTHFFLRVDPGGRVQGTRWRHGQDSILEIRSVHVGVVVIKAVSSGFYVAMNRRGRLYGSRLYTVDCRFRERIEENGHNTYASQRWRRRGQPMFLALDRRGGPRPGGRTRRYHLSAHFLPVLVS

The assay concerns the target Fibroblast growth factor 22 (Homo sapiens) (UniProt Q9HCT0). Put plainly: FGF22 ligand-induced thermal stabilization – biophysical, thermal shift, single point, FGF22 synaptogenesis inhibitor project, primary screen (AID 651658). The settings on record: recombinant FGF22 thermal shift, SYPRO orange fluorescence; at 9.99 µM; hits give high values; percent of sucrose octasulfate shift, DMSO zero.
With `O=C(CCl)N(Cc1cccc([N+](=O)[O-])c1)c1cccc(Cl)c1`, the activity (Tm shift, normalised) is 43.2% (active). In the case of `C[C@@H]1CN([C@H](C)CO)S(=O)(=O)c2ccc(-c3ccncc3)cc2O[C@@H]1CN(C)C(=O)Nc1ccc(C(F)(F)F)cc1`, the activity (Tm shift, normalised) was 1.48% (active). On to `COc1cccc(CNC(=O)C[C@@H]2C=C[C@@H](NC(=O)C3CCC3)[C@@H](CO)O2)c1`, for which the activity (Tm shift, normalised) was 0.068% (inactive). Then `C[C@@H]1CN([C@H](C)CO)S(=O)(=O)c2ccc(C#CC3(O)CCCC3)cc2O[C@@H]1CN(C)C(=O)c1cccnc1`, with -0.011% (inactive). Under `CCNC(=O)Nc1ccc2c(c1)C(=O)N(C)[C@@H]1CC[C@H](CC(=O)NC3CCCCC3)O[C@H]1CO2` stands -0.109% (inactive). Turning to `COCCN(Cc1nc(-c2ccc(C(F)(F)F)cc2)no1)C(C)C`, the activity (Tm shift, normalised) was 0.251% (inactive).

As for `CNC(=O)C[C@H]1CC[C@H]2[C@H](COc3ccc(NC(=O)c4cccc(F)c4)cc3C(=O)N2C)O1`, the activity (Tm shift, normalised) is -0.14% (inactive) and 0.048% (inactive). Then `O=C(N/N=C/c1ccc(OCc2ccccc2)cc1)c1ccc(O)cc1`, with 2.5% (active); and `CO[C@@H]1CN(C)C(=O)c2ccc(NC(=O)Nc3c(C)noc3C)cc2OC[C@H](C)N(CC2CC2)C[C@H]1C`, with 0.073% (inactive); and `COc1ccc(CC2(CO)CCN(Cc3cnn(C)c3)CC2)cc1`, with 0.198% (inactive).

As to `CCCCCOc1ccc(/C=C/C(=O)NCCc2nc3ccccc3[nH]2)cc1OC`, the activity (Tm shift, normalised) is 0.206% (inactive). On to `C[C@@H]1CCCCO[C@H](CN(C)S(=O)(=O)c2ccc(Cl)cc2)[C@H](C)CN([C@@H](C)CO)C(=O)c2cc(NS(=O)(=O)c3cn(C)cn3)ccc2O1`, for which the activity (Tm shift, normalised) is -0.295% (inactive). For the molecule `O=C(C[C@@H]1CC[C@@H](NC(=O)c2ccc3c(c2)OCO3)[C@H](CO)O1)NCc1ccc(Cl)cc1`, the activity (Tm shift, normalised) was -0.267% (inactive).

With `CN(CC(=O)Nc1cccc(F)c1)C(=O)CC1CCCC1`, the activity (Tm shift, normalised) was 0.042% (inactive). On to `O=C(c1cccnc1)N1CCCCN2[C@@H](CO)[C@H](c3ccc(C#Cc4ccccc4)cc3)[C@@H]2C1`, for which the activity (Tm shift, normalised) is -0.469% (inactive). Then `CC[N+]1(CC)CC2=Cc3ccccc3CC2C1` (stereo not drawn), with 43.3% (active); and `CCCNC(=O)N(C)C[C@H]1Oc2ncc(-c3ccccc3F)cc2C(=O)N([C@@H](C)CO)C[C@H]1C`, with 0.186% (inactive).

Take `COCC(=O)N1[C@H](CO)[C@@H](c2ccccc2)C12CN(Cc1cc(F)ccc1F)C2`: the activity (Tm shift, normalised) is -0.224% (inactive). `CCn1ccnc1CN(C)C(=O)c1ccc2nc(Cc3ccc(OC)cc3)oc2c1`: the activity (Tm shift, normalised) was 1.62% (active). Take `C/C=C/c1cccc(-c2nc(C(=O)NCCN3CCCCC3)cc3c2[C@@H](CCO)N([S@](=O)C(C)(C)C)C3)c1`: the activity (Tm shift, normalised) is 0.178% (inactive). For `N#CCC(=O)NC(=O)NCC1CC1`, the activity (Tm shift, normalised) is 45.2% (active). On to `Cc1ccc(NC(=O)CCC(=O)c2ccc(Br)cc2)cc1`, for which the activity (Tm shift, normalised) was 0.05% (inactive).

Consider `Cc1cc([N+](=O)[O-])nn1CC(=O)Nc1ccc(Cc2ccncc2)cc1`, for which the activity (Tm shift, normalised) is 43.3% (active). Consider `N#CCC(=O)NC1CCC(CC2CCC(NC(=O)CC#N)CC2)CC1` (stereo not drawn), for which the activity (Tm shift, normalised) was -0.185% (inactive). As to `Cc1ccc(OCC(=O)Nc2ccc(N3CCN(C(=O)c4ccco4)CC3)cc2)c(C)c1`, the activity (Tm shift, normalised) was -0.015% (inactive). Regarding `CCOc1ccc(/C=C(/C#N)c2nnc(N3CCOCC3)n2-c2ccccc2)cc1OC`, the activity (Tm shift, normalised) was -0.121% (inactive). Turning to `COc1ccccc1NC(=O)N1[C@H](C#N)[C@H](c2ccccc2)[C@H]1CO`, the activity (Tm shift, normalised) was 1.69% (active).

As for `O=C(N[C@H]1C=C[C@@H](CC(=O)N2CCCCC2)O[C@@H]1CO)c1ccc2c(c1)OCO2`, the activity (Tm shift, normalised) is -0.043% (inactive). For the molecule `CC(C)Cn1c(N2CCN(C(=O)/C=C/c3ccccc3)CC2)nc2ccccc21`, the activity (Tm shift, normalised) was -0.183% (inactive).

Take `COc1ccc(CN2CCNC(=O)C2CC(=O)N(C)Cc2ccccn2)cc1OC` (stereo not drawn): the activity (Tm shift, normalised) was 0.398% (inactive). Turning to `COc1cccc(CNC(=O)c2n[nH]c3ccccc23)c1`, the activity (Tm shift, normalised) was 0.239% (inactive). Then `COc1cccc(CNC(=O)C[C@H]2CC[C@@H](NC(=O)C3CCC3)[C@@H](CO)O2)c1`, with -0.144% (inactive). Consider `CCN(Cc1ccncc1)C(=O)CCc1ccccc1`, for which the activity (Tm shift, normalised) is 0.094% (inactive).

As for `CN(c1ccccc1)S(=O)(=O)c1ccc(C(=O)N2CCN(c3ccccc3Cl)CC2)cc1`, the activity (Tm shift, normalised) is -0.343% (inactive). In the case of `COc1ccc(-c2cc(=O)oc3cc(OCC(=O)N[C@@H](Cc4c[nH]c5ccccc45)C(=O)O)ccc23)cc1`, the activity (Tm shift, normalised) was 2.9% (active).

`Cc1ccc(S(=O)(=O)N2CCN(C(=O)COC(=O)c3c(C)noc3C)CC2)c(C)c1`: the activity (Tm shift, normalised) was -0.319% (inactive). `CCOC(=O)C1(C)NC(c2ccco2)C2C(=O)N(c3ccccc3)C(=O)C21` (stereo not drawn): the activity (Tm shift, normalised) was 0.052% (inactive). For `O=C(CN1CCOCC1)N1CC(=O)N2[C@H](C1)[C@H](c1ccc(/C=C/c3ccccc3)cc1)[C@@H]2CO`, the activity (Tm shift, normalised) was -0.125% (inactive). Consider `COc1ccc2c3c(n(C)c2c1)[C@@H](CO)N(C(=O)Nc1ccccc1F)CC31CCN(C(=O)c2ccccc2F)CC1`, for which the activity (Tm shift, normalised) is -0.032% (inactive). As for `COc1cccc(/C=C2/SC(=S)N(CC(=O)NC3C=CS(=O)(=O)C3)C2=O)c1` (stereo not drawn), the activity (Tm shift, normalised) was -0.111% (inactive). Then `CC1CCN(S(=O)(=O)c2ccc3[nH]c(=O)ccc3c2)CC1`, with 43.3% (active); and `COc1ccc(NC(=O)Nc2ccc3c(c2)C(=O)N([C@H](C)CO)C[C@H](C)[C@@H](CN(C)Cc2ccc(C(=O)O)cc2)OCCCC[C@H](C)O3)cc1`, with -0.009% (inactive); and `Cc1cc(C)cc(NC(=O)CCN2C(=O)c3ccccc3C2=O)c1`, with 0.073% (inactive).

As for `Cc1cc(N)n(-c2ccc(S(=O)(=O)N3CCCC3)cc2[N+](=O)[O-])n1`, the activity (Tm shift, normalised) was -0.196% (inactive).

On to `O=C(COC(=O)c1cc(-c2cccs2)nn1-c1ccccc1)Nc1cc([N+](=O)[O-])ccc1Cl`, for which the activity (Tm shift, normalised) was 43.8% (active). As for `COc1ccccc1NC(=O)N1C[C@@H](O)COC[C@H]2O[C@@H](CC(=O)NCc3ccccc3)CC[C@@H]21`, the activity (Tm shift, normalised) was -0.018% (inactive).

In the case of `COc1ccc(-n2nnnc2SCC(=O)c2ccc(OC)c(OC)c2)cc1`, the activity (Tm shift, normalised) is -0.381% (inactive). As to `CN1c2ccc(-c3ccccc3F)cc2[C@@H]2[C@@H](CCN2C(=O)CN2CCOCC2)[C@H]1CO`, the activity (Tm shift, normalised) was -0.099% (inactive). As to `COC(=O)c1cc(C(=O)N(Cc2ccccc2)c2ccccn2)cc([N+](=O)[O-])c1`, the activity (Tm shift, normalised) is 0.167% (inactive). Under `C[C@@H]1CN([C@H](C)CO)C(=O)c2cc(-c3cccc(C(=O)N(C)C)c3)cnc2O[C@H]1CN(C)S(=O)(=O)c1ccc(F)cc1` stands -0.014% (inactive); under `CO[C@@H]1CN(C)C(=O)c2cc(NC(=O)CC(F)(F)F)ccc2OC[C@H](C)N(S(=O)(=O)c2cn(C)cn2)C[C@H]1C`, -0.268% (inactive); under `O=[N+]([O-])c1ccc(N2CCOCC2)cc1`, -0.032% (inactive). As for `C[C@@H]1CCCCO[C@@H](CN(C)C(=O)Nc2ccc(C(F)(F)F)cc2)[C@H](C)CN([C@@H](C)CO)C(=O)c2cc(N(C)C)ccc2O1`, the activity (Tm shift, normalised) was -1.45% (inactive). Under `O=C(CC(F)(F)F)N1C[C@H]2[C@@H](c3ccccc31)[C@H](CO)N2C(=O)Cc1ccccc1` stands -0.096% (inactive); under `O=C(CSc1ccccc1)Nc1ccc(C(=O)Nc2cccc(O)c2)cc1`, 42.3% (inactive). Take `O=C(C[C@@H]1CC[C@@H]2[C@H](COC[C@@H](O)CN2Cc2ccccc2)O1)NCCc1ccccc1`: the activity (Tm shift, normalised) was -0.247% (inactive). Consider `S=C(Nc1ccc(Cl)cc1Cl)N1CCCC1`, for which the activity (Tm shift, normalised) is -0.146% (inactive). Consider `CCC(=O)N1[C@@H](CO)[C@@H](c2ccccc2)C12CN(C(=O)Cc1ccccc1)C2`, for which the activity (Tm shift, normalised) is -0.201% (inactive).

For the molecule `CCCNCc1cc(OCC)c(OCC(=O)Nc2ccccc2)cc1Br`, the activity (Tm shift, normalised) was 44% (active). As for `CCNC(=O)C1(C)CCCN(C(=O)c2ccc3ccccc3n2)C1` (stereo not drawn), the activity (Tm shift, normalised) was -0.027% (inactive). As to `C[C@@H]1CN([C@@H](C)CO)C(=O)Cc2cc(NS(C)(=O)=O)ccc2O[C@H]1CN(C)S(=O)(=O)c1ccc(F)cc1`, the activity (Tm shift, normalised) was 0.13% (inactive).

As for `N#Cc1cnn2cc(CCN3CCOCC3)c(-c3ccc(F)cc3)nc12`, the activity (Tm shift, normalised) was 43.1% (active). In the case of `O=C(Nc1ccc(Cl)cc1)Nc1ccc(Oc2cccnc2)nc1`, the activity (Tm shift, normalised) is 0.04% (inactive).

Take `CCCNC(=O)C[C@@H]1CC[C@@H]2[C@H](COc3ccc(NC(=O)c4cc(F)cc(F)c4)cc3C(=O)N2C)O1`: the activity (Tm shift, normalised) is 0.224% (inactive). For `C/C(=N\Nc1nc(N2CCOCC2)nc(N2CCOCC2)n1)c1ccc([N+](=O)[O-])cc1`, the activity (Tm shift, normalised) is 0.46% (inactive). For the molecule `CCC(=O)N1C[C@@H](C)[C@@H](OC)CN(C)C(=O)c2ccc(NC(=O)c3ccccc3)cc2OC[C@H]1C`, the activity (Tm shift, normalised) was -0.17% (inactive). In the case of `O=C(c1cnn2ccccc12)N1CCc2ccccc21`, the activity (Tm shift, normalised) was -0.357% (inactive).

In the case of `COc1ccc(OCc2n[nH]c(=S)n2N)cc1`, the activity (Tm shift, normalised) was 0.243% (inactive). Then `CCOc1ccc(/C=N\NC(=O)c2c(C)nc3cc(C)ccn23)cc1`, with -0.098% (inactive). Take `O=C(C[C@H]1CC[C@H]2[C@@H](COC[C@H](O)CN2S(=O)(=O)c2cccc(Cl)c2)O1)Nc1ccccc1`: the activity (Tm shift, normalised) is 1.27% (active). Turning to `COc1ccccc1-c1ccc2c(c1)O[C@@H](CN(C)C(=O)Nc1ccccc1)[C@H](C)CN([C@@H](C)CO)S2(=O)=O`, the activity (Tm shift, normalised) was 0.048% (inactive). Regarding `COc1cccc(NC(=O)C[C@H]2CC[C@@H]3[C@@H](COc4ccc(NC(=O)C5CCOCC5)cc4C(=O)N3C)O2)c1`, the activity (Tm shift, normalised) was 0.326% (inactive).

For the molecule `O=C(N[C@@H]1CC[C@@H](CCNS(=O)(=O)c2ccccc2Cl)O[C@@H]1CO)c1ccccc1`, the activity (Tm shift, normalised) was -0.098% (inactive).
